Assay results as given in PubChem BioAssay (EPA / NIEHS).
Results filed as inconclusive are left out. Activity calls are given as the source filed them. How the source made its calls, unless noted: active means hit-call score of the fitted dose curve at least 0.9, where 1 is the maximum; inactive means score below 0.9.

How the values were obtained:
[1] = target: human Vitamin D Receptor (VDR), VDR (gene 7421) (UniProt P11473); experiment: ATG_VDR_TRANS: Attagene TRANS-FACTORIAL HepG2 Assay for human Vitamin D Receptor (VDR) (AID 2283022; active means hit-call score of the fitted dose curve at least 0.9, where 1 is the maximum)
Outline: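 HepG2 cells were transiently transfected with GAL4-UAS reporter units and a chimeric VDR-Gal4 construct, then dosed for 24 hours. Reporter mRNA was quantified by RT-PCR, fluorescent labeling, HpaI digestion and capillary electrophoresis; gain of signal analysed vs DMSO.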

[2] = read-out: Interleukin-8 (IL8), CXCL8 (gene 3576); experiment: BSK_3C_IL8: BioMAP Diversity Plus: 3C Assay for Interleukin-8 (IL8) Biomarker Activity (AID 2283020); settings: primary human endothelial cells (HUVEC); actives raise or lower the signal
Outline: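 HUVEC, 3C stimulation; 24 h compound exposure; IL-8 read by ELISA; gain or loss of signal fitted relative to DMSO control.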

[3] = read-out: Monokine induced gamma interferon (MIG), CXCL9 (gene 4283); experiment: BSK_3C_MIG: BioMAP Diversity Plus: 3C Assay for Monokine induced gamma interferon (MIG) Biomarker Activity (AID 2283021); settings: primary human endothelial cells (HUVEC); actives raise or lower the signal
Outline: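 HUVEC, 3C system; 24 h chemical exposure; MIG by ELISA; bidirectional fit vs DMSO baseline.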

[4] = BSK_3C_SRB: Viability Assessment in the BioMAP Diversity Plus: 3C Assay (AID 2283023); settings: primary human endothelial cells (HUVEC);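 further: fitted both ways against DMSO so a hit may be signal rise or drop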
Outline: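 Human umbilical vein endothelial cells in the 3C system, treated 24 h. Total protein measured by 0.1% sulforhodamine B staining after 10% TCA fixation, read at 560 nm; bidirectional fit versus DMSO.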

[5] = BSK_3C_Vis: BioMAP Diversity Plus: 3C Assay for Morphology Visualization (AID 2283025); settings: primary human endothelial cells (HUVEC);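 further: fitted both ways so gain or loss versus DMSO counts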
Outline: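 HUVEC, 3C system; light microscopy of morphology at 24 h post-dose. Bidirectional fit vs DMSO baseline. Secondary readout, background-control function.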

[6] = read-out: Pselectin, SELP (gene 6403); experiment: BSK_4H_Pselectin: BioMAP Diversity Plus: 4H Assay for Pselectin Biomarker Activity (AID 2283026); settings: primary human endothelial cells (HUVEC); actives raise or lower the signal
Outline: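 HUVEC, 24 h chemical exposure; P-selectin read by ELISA. Bidirectional curve fit vs DMSO baseline; gain or loss of signal scored.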

[7] = BSK_4H_SRB: Viability Assessment in the BioMAP Diversity Plus: 4H Assay (AID 2283027); settings: primary human endothelial cells (HUVEC);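 further: cells exposed to compound for 24 h before staining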
Outline: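 HUVEC, 24 h post-dose; 10% TCA fix, 0.1% SRB stain, A560 nm. Total protein = overt cytotoxicity, parallel to biomarker read. Bidirectional fit vs DMSO baseline.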

[8] = BSK_BE3C_SRB: Viability Assessment in the BioMAP Diversity Plus: BE3C Assay (AID 2283028); settings: primary human bronchial epithelial cells
Outline: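 Human bronchial epithelial primary cells in confluent culture, 24 h after chemical dosing; total protein by 0.1% SRB staining after 10% TCA fixation, read at 560 nm. Bidirectional fitting versus DMSO baseline.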

[9] = read-out: Thrombomodulin, THBD (gene 7056); experiment: BSK_3C_Thrombomodulin: BioMAP Diversity Plus: 3C Assay for Thrombomodulin Biomarker Activity (AID 2283029); settings: primary human endothelial cells (HUVEC); actives raise or lower the signal
Outline: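 HUVEC, 3C conditions; compound 24 h; thrombomodulin by ELISA; bidirectional curve fit vs DMSO baseline; parallel SRB total-protein staining for cytotoxicity.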

[10] = read-out: Urokinase-type plasminogen activator receptor (uPAR), PLAUR (gene 5329); experiment: BSK_4H_uPAR: BioMAP Diversity Plus: 4H Assay for Urokinase-type plasminogen activator receptor (uPAR) Biomarker Activity (AID 2283030); settings: primary human endothelial cells (HUVEC); actives raise or lower the signal
Outline: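 Human umbilical vein endothelial cells in the 4H system, 24 h after chemical dosing. Cell-surface uPAR measured by ELISA, fitted in both directions versus DMSO; cytotoxicity checked by SRB total protein in parallel cultures.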

[11] = read-out: Vascular endothelial growth factor receptor 2 (Homo sapiens) (UniProt P35968); experiment: BSK_4H_VEGFRII: BioMAP Diversity Plus: 4H Assay for Vascular endothelial growth factor receptor 2 (VEGFR2) Biomarker Activity (AID 2283031); settings: primary human endothelial cells (HUVEC); actives raise or lower the signal
Outline: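 Primary human umbilical vein endothelial cells (4H system), 24 h exposure; cell-surface VEGFR2 measured by ELISA. Bidirectional fitting versus DMSO; cytotoxicity checked in parallel by SRB total-protein staining.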

[12] = read-out: Human Leukocyte Antigen - DR isotype (HLADR), HLA-DRA (gene 3122); experiment: BSK_BE3C_HLADR: BioMAP Diversity Plus: BE3C Assay for Human Leukocyte Antigen - DR isotype (HLADR) Biomarker Activity (AID 2283032); settings: primary human bronchial epithelial cells; actives raise or lower the signal
Outline: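 Primary human bronchial epithelial cells (BE3C); 24 h chemical exposure; HLA-DR by ELISA; bidirectional curve fit vs DMSO baseline.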

[13] = read-out: Vascular cell adhesion molecule 1 (VCAM1), VCAM1 (gene 7412); experiment: BSK_4H_VCAM1: BioMAP Diversity Plus: 4H Assay for Vascular cell adhesion molecule 1 (VCAM1) Biomarker Activity (AID 2283033); settings: primary human endothelial cells (HUVEC); actives raise or lower the signal;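 further: cell-surface VCAM-1 protein measured by ELISA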
Outline: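 HUVEC, 24 h post-dose; VCAM-1 by ELISA. Bidirectional curve fit vs DMSO baseline. Parallel SRB total-protein stain (0.1% SRB after 10% TCA fixation, 560 nm) for cytotoxicity.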

[14] = read-out: Interferon-gamma inducible Protein 10 (IP10), CXCL10 (gene 3627); experiment: BSK_BE3C_IP10: BioMAP Diversity Plus: BE3C Assay for Interferon-gamma inducible Protein 10 (IP10) Biomarker Activity (AID 2283034); settings: primary human bronchial epithelial cells; actives raise or lower the signal
Outline: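 ELISA readout of IP-10 in BE3C system: primary human bronchial epithelial cells, 24 h post-dosing; bidirectional curve fit vs DMSO baseline.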

[15] = read-out: Monokine induced gamma interferon (MIG), CXCL9 (gene 4283); experiment: BSK_BE3C_MIG: BioMAP Diversity Plus: BE3C Assay for Monokine induced gamma interferon (MIG) Biomarker Activity (AID 2283035); settings: primary human bronchial epithelial cells; actives raise or lower the signal;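 further: MIG protein measured by ELISA in BE3C cultures after 24 h of dosing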
Outline: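 Dose cells (human primary bronchial epithelial), incubate 24 h, quantify MIG by ELISA, then fit concentration–response in both directions relative to DMSO control.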

[16] = read-out: Transforming growth factor beta 1 (TGFb1), TGFB1 (gene 7040); experiment: BSK_BE3C_TGFb1: BioMAP Diversity Plus: BE3C Assay for Transforming growth factor beta 1 (TGFb1) Biomarker Activity (AID 2283036;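 further: TGF-b1 protein level measured by ELISA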); settings: primary human bronchial epithelial cells; actives raise or lower the signal
Outline: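 Read-out: ELISA for TGF-b1 in primary human bronchial epithelial cultures, 24 h post-dose. Bidirectional curve fitting vs DMSO control; gain or loss of signal both scored.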

[17] = read-out: Plasminogen activator inhibitor-1 (PAI1), SERPINE1 (gene 5054); experiment: BSK_BE3C_PAI1: BioMAP Diversity Plus: BE3C Assay for Plasminogen activator inhibitor-1 (PAI1) Biomarker Activity (AID 2283037); settings: primary human bronchial epithelial cells; actives raise or lower the signal
Outline: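 ELISA read-out of PAI-1 from human bronchial epithelial primary cells, 24 h post-dosing; bidirectional curve fit vs DMSO baseline, gain or loss of signal scored.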

[18] = read-out: urokinase plasminogen activator (uPA), PLAU (gene 5328); experiment: BSK_BE3C_uPA: BioMAP Diversity Plus: BE3C Assay for urokinase plasminogen activator (uPA) Biomarker Activity (AID 2283038); settings: primary human bronchial epithelial cells; actives raise or lower the signal;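 further: uPA protein level quantified by ELISA in cell cultures; uPA read one day after compound addition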
Outline: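 Primary human bronchial epithelial cells, uPA measured by ELISA 24 h after dosing. Bidirectional change relative to DMSO; cytotoxicity checked in parallel cultures by sulforhodamine B total-protein staining.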

[19] = read-out: Urokinase-type plasminogen activator receptor (uPAR), PLAUR (gene 5329); experiment: BSK_BE3C_uPAR: BioMAP Diversity Plus: BE3C Assay for Urokinase-type plasminogen activator receptor (uPAR) Biomarker Activity (AID 2283039); settings: primary human bronchial epithelial cells; actives raise or lower the signal;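 further: cells exposed to compound for one day before measurement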
Outline: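 ELISA readout of uPAR on human lung primary bronchial epithelial cells, 24 h post-dosing. Bidirectional curve fit relative to DMSO vehicle baseline; gain or loss of signal both scored.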

[20] = read-out: Matrix Metallopeptidase 1 (MMP1), MMP1 (gene 4312); experiment: BSK_BE3C_MMP1: BioMAP Diversity Plus: BE3C Assay for Matrix Metallopeptidase 1 (MMP1) Biomarker Activity (AID 2283024); settings: primary human bronchial epithelial cells; actives raise or lower the signal
Outline: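 ELISA read-out of MMP1 in human lung bronchial epithelial primary cultures, 24 h post-dose; bidirectional curve fit vs DMSO baseline, gain or loss of signal scored.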

Measured: outcome

human Vitamin D Receptor (VDR), VDR (gene 7421), sequence (P11473 whole entry, looked up, the tested form may be a part): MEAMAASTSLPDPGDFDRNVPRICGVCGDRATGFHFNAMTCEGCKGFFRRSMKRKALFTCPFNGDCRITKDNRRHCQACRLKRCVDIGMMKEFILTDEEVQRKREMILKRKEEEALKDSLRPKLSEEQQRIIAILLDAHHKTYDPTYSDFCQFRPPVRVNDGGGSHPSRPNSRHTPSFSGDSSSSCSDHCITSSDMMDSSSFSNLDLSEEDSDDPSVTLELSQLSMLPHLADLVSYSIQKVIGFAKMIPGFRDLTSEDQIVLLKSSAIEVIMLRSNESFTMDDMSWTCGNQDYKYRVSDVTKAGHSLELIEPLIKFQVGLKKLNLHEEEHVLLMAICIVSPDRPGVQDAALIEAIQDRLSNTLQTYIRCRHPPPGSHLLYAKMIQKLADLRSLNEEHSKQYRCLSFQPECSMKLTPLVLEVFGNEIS

Cc1c[nH]c(=O)[nH]c1=O
inactive: [1]

O=C(O)c1ccc2c(c1)C(=O)OC2=O
inactive: [1]

O=C1CCCCCCCCCCCN1
not listed: [1] | [20]
inactive: all other assays above

CCN1CN(CC)CN(CC)C1
not listed: [1] | [7] | [20]
inactive: all other assays above

CCCCCCC=O
not listed: [1] | [7]
inactive: all other assays above

C=CCCCCCCCCC=O
not listed: [1] | [7]
inactive: all other assays above

CC(C)OC(=O)c1ccccc1
inactive: [1]
